Compound activity as filed in PubChem BioAssay.
Pf growth 48h = P. falciparum growth inhibition at 48 hours (one generation) | P. falciparum luciferase growth in erythrocytes, 48 h | Potency, µM (highest dose often 28.7 µM), usual class: inhibitors | actives 5.9% (n = 310,000) | AID 504832
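A one-generation exposure of luciferase-tagged malaria parasites in RPMI 1640/Albumax erythrocyte culture, 37 C and 5% CO2. Inhibition is inferred from decreased luminescence after adding detection reagent.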
Shiga toxin inh = Shiga toxin inhibition; actives 9.2% (n = 290,000); inhibition, % at 38.7 µM; Vero cells, Shiga toxin protein synthesis inhibition reporter; in the data active = inhibition mostly above about 28%, no sharp cut-off; inactive = mostly below about 43%
CHX counter = counter-screen for Shiga toxin inhibitors: cycloheximide protein synthesis inhibition; cell reporter, cycloheximide protein synthesis inhibition counterscreen; max response, %; actives 12% (n = 300,000); AID 2314; in the data active = max response mostly above about 13%, no sharp cut-off; inactive = mostly below about 14%; also: read at 38.3 µM for the half of the compounds with a filed dose
Pf growth 96h = inhibits malaria parasite growth, 96 h | P. falciparum luciferase reporter growth, 96 h | Potency, µM (doses to about 28.7 µM), actives largely listed as inhibitors | actives 6.9% (n = 320,000)
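Compounds incubated with erythrocytes infected by luciferase-expressing P. falciparum (2% hematocrit, 0.05% parasitemia final) for 96 hours, 37 C in 5% CO2. Growth inhibition scored as decreased luciferase luminescence.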
Large screens that a line does not name were inactive. Shown are actives, neighbours in structure and some others; about 21% of the full set was active somewhere. Unless noted, calls follow the shape of the dose curve; as a rule, active = well fitted inhibition curve with a large enough effect; inconclusive = small, poorly fitted or top-dose-only effect, or another doubt; inactive = no such curve, though single readings can be large or run the other way.

COCC(C)n1c(C)cc(C(=O)CSc2ccc(NC(C)=O)cc2)c1C (stereo unspecified)	Shiga toxin inh 52, CHX counter 26 (no result: Pf growth 96h)
CNC(=S)N1N=C(c2ccc(OC)cc2)CC1c1ccccc1Cl (stereo unspecified)	Pf growth 48h inconclusive, Pf growth 96h inconclusive
O=C(NC1CCCCCC1)C(=O)NC1CCCC1	none
Cc1ccc2nc(NC(=O)CCCc3nc4ccccc4s3)sc2c1	CHX counter 41.8 (no result: Pf growth 48h)
Cc1ccc2cc3cc(C(=O)N4CC(C)CC(C)C4)oc3nc2c1 (stereo unspecified)	Pf growth 48h inconclusive, Shiga toxin inh 41, CHX counter 27 (no result: Pf growth 96h)
Cc1ccc(NC(=O)c2cc(C)nn2-c2ccccc2)cc1	Pf growth 96h 13.1µM (no result: Pf growth 48h)
COc1ccc(S(=O)(=O)Cc2ccc(C(=O)N3CCc4ccccc4C3)o2)cc1	none (no result: Pf growth 48h)
O=C1Nc2ccccc2/C1=N\N=C\C1=C(N2CCOCC2)C(=C\c2ccccc2)/CC1	Pf growth 48h inconclusive, Pf growth 96h 2.9µM
Cc1ccc(OCCNC(=O)CCNS(=O)(=O)c2ccc3ccccc3c2)cc1	Pf growth 48h inconclusive (no result: Shiga toxin inh, CHX counter)
FC(F)Oc1ccc(NC(=S)NC2CCCCCCC2)cc1	Pf growth 48h inconclusive, Shiga toxin inh 64.9, CHX counter 34.4, Pf growth 96h inconclusive
COc1ccc(NC(=O)C(C)SCc2ccccc2)cc1OC (stereo unspecified)	none
COc1ccc2[nH]c(S(=O)Cc3ncc(C)c(OC)c3C)nc2c1 (stereo unspecified)	Pf growth 96h 5.86µM (no result: Pf growth 48h)
CC(C)(C)c1cc(C(=O)Nc2ccc(F)cc2)n(Cc2ccc(F)cc2)n1	Pf growth 48h 10µM, Shiga toxin inh 43, CHX counter 26, Pf growth 96h 12µM
CC1CCC(NC(=O)C2CCN(C(=O)Nc3ccccc3)CC2)CC1 (stereo unspecified)	none (no result: Shiga toxin inh, CHX counter)
COc1cccc(-c2nc(NCC3CCCO3)c3ccccc3n2)c1O (stereo unspecified)	none
COc1ccc(-c2cc(-c3n[nH]c(=S)n3-c3ccccc3OC)[nH]n2)cc1	none
Cc1cc(S(=O)(=O)N2CCCOC2CNC(=O)C(=O)NCc2ccco2)ccc1F (stereo unspecified)	none
O=C(N/N=C/c1c[nH]c2ccccc12)c1ccncc1	Pf growth 96h 12µM
CC(=O)Nc1cc2nn(-c3ccccc3)nc2cc1C	Shiga toxin inh 83, CHX counter 59, Pf growth 96h 13µM
O=C(Nc1cccc([N+](=O)[O-])c1)Nc1cccs1	Pf growth 48h inconclusive, CHX counter 32
CCn1cnc2cc(NCc3ccc(N(C)C)cc3)ccc21	Shiga toxin inh 154, CHX counter 52
N#CCC(=O)Nc1ccc(C(=O)OCC(=O)N=c2sccn2Cc2ccccc2Cl)cc1	Pf growth 48h 11.7µM, Pf growth 96h inconclusive (no result: Shiga toxin inh, CHX counter)
CCN(CC)CCCN(C(=O)c1ccccc1F)c1nc(-c2ccc(OC)cc2)cs1	Pf growth 48h 4.1µM
COc1ccc(OC)c(Nc2nc(-c3sc(NC(=O)C(C)(C)C)nc3C)cs2)c1	Pf growth 48h 9.28µM, Pf growth 96h 3.29µM
COCCn1c(C)cc(C(=O)COC(=O)c2ccc(NC(=O)CC#N)cc2)c1C	Shiga toxin inh 72.6, CHX counter 40.2 (no result: Pf growth 96h)
O=C(C1CC1)N1CCC(Oc2cccc(C(=O)N3CCCCC3CCO)c2)CC1 (stereo unspecified)	Pf growth 96h inconclusive
COc1c(O)ccc(C2NC(=O)NC(C)=C2C(=O)Nc2ccccc2C)c1[N+](=O)[O-] (stereo unspecified)	Pf growth 96h inconclusive
CC1CCC(NC(=O)CSc2nnnn2C)CC1 (stereo unspecified)	none (no result: Shiga toxin inh, CHX counter)
CCCCNC(=O)N1CCN(c2ccnc3cc(Cl)ccc23)CC1	Pf growth 48h 4.65µM, Pf growth 96h 3.7µM
CCOC(=O)C1CCN(C(=O)C(CCSC)NC(=O)c2ccccc2OC)CC1 (stereo unspecified)	Pf growth 48h inconclusive (no result: Shiga toxin inh, CHX counter)
Cc1ccc(N(CC(=O)Nc2ccccc2C(=O)NCc2ccco2)S(=O)(=O)c2ccccc2)cc1C	Pf growth 48h 10.4µM (no result: Pf growth 96h)
Cc1nn(-c2ccc(F)cc2)c(Cl)c1/C=C/C(=O)N1CCNC(=O)C1	Pf growth 96h 13µM
Cc1ccc2cc3cc(C(=O)N4CCCCC4C)oc3nc2c1 (stereo unspecified)	Pf growth 48h 9.3µM, Shiga toxin inh 61, CHX counter 21
Cc1ccc(NC(=O)C(Nc2cccc(C)c2)c2ccccc2)cc1 (stereo unspecified)	CHX counter 22, Pf growth 96h inconclusive
COc1cc2c(=O)n(CCC(=O)NCC3CCCO3)c(=O)n(CC(=O)Nc3ccc(F)cc3)c2cc1OC (stereo unspecified)	Pf growth 96h inconclusive
O=C(NCCc1cccs1)C12CN(Cc3ccccc3)CC1C(c1cccc([N+](=O)[O-])c1)=NO2 (stereo unspecified)	Pf growth 48h 8.3µM, Pf growth 96h inconclusive
COc1ccc(C(NC(=O)/C=C/c2ccco2)c2ccc(OC)c(OC)c2)cc1 (stereo unspecified)	Shiga toxin inh 84.7, CHX counter 42.2, Pf growth 96h inconclusive
CCC(=O)Nc1ccc2c(c1)ncn2CCc1ccccc1	none
COc1cccc(-c2cc3nc(-c4ccccc4)cc(N4CCC5(CC4)OCCO5)n3n2)c1	Pf growth 48h 13µM
CC(C)(C=O)C1=CC(=O)c2ccccc2C1=O	Pf growth 48h inconclusive, Shiga toxin inh 25.3, CHX counter 27.7, Pf growth 96h inconclusive
COc1ccc(S(=O)(=O)c2cnc3ccccc3n2)cc1	Pf growth 48h inconclusive, Pf growth 96h 13µM
O=C(Nc1ccc(Oc2ccccc2)cc1)C1CCN(c2c3c(nc4ncnn24)CCC3)CC1	Pf growth 48h inconclusive
O=C(O)/C=C/C(=O)Nc1ccc(Cl)c(C(=O)O)c1	Shiga toxin inh 50.6, CHX counter 19.3
CCCCOc1ccc(Cc2n[nH]c(=S)n2N)cc1	Pf growth 48h inconclusive
Cc1ccccc1C(=O)N1CCC(C(=O)N2CCCc3ccccc32)CC1	Pf growth 48h inconclusive (no result: Shiga toxin inh, CHX counter)
O=C(NNC(=O)c1csc(N2CCOCC2)n1)c1cccnc1	none (no result: Shiga toxin inh, CHX counter)
COCCn1c(SC(C)C(=O)NCC2CCCO2)nc2sc3c(c2c1=O)CCC3 (stereo unspecified)	Pf growth 48h inconclusive, Pf growth 96h 8.3µM (no result: Shiga toxin inh, CHX counter)
CCOC(=O)c1ccc(NC(=S)N2CCN(CCNC3=CC(=O)CC(C)(C)C3)CC2)cc1	Pf growth 48h 0.026µM
CN(C(=O)c1cccs1)c1ccc(OCC(=O)N2CCC(C(N)=O)CC2)cc1	none
O=C(Nc1ncccn1)c1ccc(C(F)(F)F)cc1	none
CC(C)(C)OC(=O)N[C@@H](Cc1ccccc1)[C@H](O)c1ccco1	CHX counter 20.2
COc1cc(C(=O)N/N=C/c2sccc2C)cc(OC)c1OC	none
